The source of these data is PubChem BioAssay (Tox21).

Experiment [1] is described as follows: qHTS assay to identify small molecule antagonists of the retinoid-related orphan receptor gamma (ROR-gamma) signaling pathway - cell viability counter screen (AID 1159520). Note: % is set by controls: 0 for no effect and ±100 for the full control effect; nearly all actives have a fitted effect of over 50% in size. The method in brief:
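Tet-on ROR gamma CHO cells (1,000/well) were plated 4 hr, given compounds in DMSO for 2 hr at 37 C, then induced with 1 uM final doxycycline for 16 hr. Viability was read as ATP by CellTiter-Glo luminescence after 30 min.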

In experiment [2] the target is Nuclear receptor ROR-gamma (Homo sapiens) (UniProt P51449). The experiment in a line: qHTS assay to identify small molecule antagonists of the retinoid-related orphan receptor gamma (ROR-gamma) signaling pathway (AID 1159521; note: nearly all actives have a fitted effect of over 50% in size; note: potency is the fitted concentration of half-maximal effect). The method in brief:
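Screening format: cell-based luciferase reporter in CHO cells with doxycycline-inducible RORγ. Compound pre-exposure lasts 2 h, doxycycline is 1 uM final, induction runs 16 h at 37 C, and ONE-Glo luminescence is read.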

Experiment [3] in a line: qHTS assay to identify small molecule agonists of the AP-1 signaling pathway - cell viability counter screen (AID 1159525; calls by dose curve; note: nearly all actives have a fitted effect of over 55% in size). The method in brief:
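Each titration point was normalised to DMSO and tetra n-octyl ammonium bromide controls. The read was Cell Titer Glo luminescence after 30 min at RT, following 5 h compound exposure of ME-180 AP-1-bla cells at 37 °C.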

Experiment [4] can be described thus: qHTS assay to identify small molecule agonists of the AP-1 signaling pathway (AID 1159526; calls by dose curve; note: % is set by controls: 0 for no effect and ±100 for the full control effect).
Experiment [5] deals with Retinoic acid receptor RXR-alpha (Homo sapiens) (UniProt P19793). The experiment in a line: qHTS assay to identify small molecule agonists of the RXR signaling pathway (AID 1159527; calls by dose curve; note: % is set by controls: 0 for no effect and ±100 for the full control effect; nearly all actives have a fitted effect of over 35% in size). The method in brief:
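Fluorescence ratio readout (460 vs 530 nm) from GeneBLAzer RXR-alpha HEK 293T cells after 16 hr compound treatment; cells seeded 5 hr beforehand in low-serum, charcoal-stripped medium.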

A short description of experiment [6]: qHTS assay to identify small molecule agonists of the RXR signaling pathway - cell viability counter screen (AID 1159529). Note: series mostly up to about 77 µM; % is set by controls: 0 for no effect and ±100 for the full control effect; nearly all actives have a fitted effect of over 50% in size. The method in brief:
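Viability read-out for the RXR-alpha agonist qHTS: luminescent CellTiter-Glo signal after 30 min at RT. HEK 293T bla reporter cells, 2% charcoal-stripped FBS, 16 hr compound incubation; tetraoctyl ammonium bromide as cytotoxic control.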

The nature of experiment [7]: qHTS assay to identify small molecule antagonists of the retinoid acid receptor (RAR) signaling pathway - cell viability counter screen (AID 1159551). Note: % is set by controls: 0 for no effect and ±100 for the full control effect; nearly all actives have a fitted effect of over 35% in size. The method in brief:
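Cytotoxicity counter screen: ATP content quantified by CellTiter-Glo luminescence in C3RL4 cells treated 6 hr at 37 C with compound and retinol (1 uM final). Cells plated at 1,000/well and cultured overnight before dosing.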

Experiment [8] can be described thus: qHTS assay to identify small molecule agonists of the peroxisome proliferator-activated receptor delta (PPARd) signaling pathway - cell viability counter screen (AID 743211). Note: % is set by controls: 0 for no effect and ±100 for the full control effect; nearly all actives have a fitted effect of over 55% in size. The method in brief: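 Following 5 h plating at 37 C and 5% CO2, PPARd UAS-bla HEK293H cells took up test compounds for 17 h. Viability was quantified by luminescence 30 min after CellTiter-Glo addition at room temperature.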

Experiment [9] deals with Peroxisome proliferator-activated receptor delta (Homo sapiens) (UniProt Q03181). Briefly: qHTS assay to identify small molecule agonists of the peroxisome proliferator-activated receptor delta (PPARd) signaling pathway (AID 743212; calls by dose curve; note: % is set by controls: 0 for no effect and ±100 for the full control effect). The method in brief:
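Cells expressing a UAS-driven beta-lactamase reporter (PPARd-bla HEK293H) were given test compounds after a 5 h settle and kept at 37 C. Reporter activity was then measured as FRET fluorescence using LiveBLAzer B/G substrate.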

Experiment [10] can be described thus: qHTS assay to identify small molecule antagonists of the peroxisome proliferator-activated receptor delta (PPARd) signaling pathway - cell viability counter screen (AID 743213). Note: % is set by controls: 0 for no effect and ±100 for the full control effect; nearly all actives have a fitted effect of over 50% in size. The method in brief:
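CellTiter-Glo was added to PPARd-bla HEK293H wells following 17 h compound treatment in the presence of 300 nM L165041. Luminescence was recorded after 30 min at room temperature.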

The target in experiment [11] is Peroxisome proliferator-activated receptor delta (Homo sapiens) (UniProt Q03181). Briefly: qHTS assay to identify small molecule antagonists of the peroxisome proliferator-activated receptor delta (PPARd) signaling pathway (AID 743215; active = well fitted inhibition curve with a large enough effect in the signal ratio in the repeat runs, not every such curve was filed as active; the % refers to the signal ratio;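 note: cells stimulated with agonist L165041 at 300 nM final during compound exposure; series mostly up to about 62 µM; % is set by controls: 0 for no effect and ±100 for the full control effect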). The method in brief: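 Agonist L165041 (300 nM final) added with compound to PPARd-bla HEK293H UAS-bla reporter cells; 17 h incubation at 37 C. Read-out: LiveBLAzer FRET substrate, 2 h at room temperature, fluorescence intensity.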
Sequence of Peroxisome proliferator-activated receptor delta (Homo sapiens) (Q03181 whole entry, looked up): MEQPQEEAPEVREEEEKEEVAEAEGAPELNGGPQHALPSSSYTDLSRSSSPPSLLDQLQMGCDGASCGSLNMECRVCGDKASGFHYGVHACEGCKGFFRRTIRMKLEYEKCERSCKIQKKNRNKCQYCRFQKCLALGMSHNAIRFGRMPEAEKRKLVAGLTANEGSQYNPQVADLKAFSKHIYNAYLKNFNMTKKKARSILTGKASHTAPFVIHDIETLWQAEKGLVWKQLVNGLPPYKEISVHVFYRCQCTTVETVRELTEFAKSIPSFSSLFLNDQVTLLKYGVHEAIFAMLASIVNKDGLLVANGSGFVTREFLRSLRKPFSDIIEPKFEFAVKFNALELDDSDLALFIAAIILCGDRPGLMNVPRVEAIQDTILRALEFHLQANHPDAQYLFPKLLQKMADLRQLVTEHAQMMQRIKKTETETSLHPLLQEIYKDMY

Experiment [12] is described as follows: qHTS assay to identify small molecule agonists of the farnesoid-X-receptor (FXR) signaling pathway - cell viability counter screen (AID 743218). Note: % is set by controls: 0 for no effect and ±100 for the full control effect; nearly all actives have a fitted effect of over 45% in size. The method in brief: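 Viability counter screen in the same wells: CellTiter-Glo luminescence, 30 min room-temperature incubation, measured after the beta-lactamase read. Cells were GeneBLAzer FXR-UAS-bla HEK 293T, compound-treated 16 h at 37C.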

Experiment [13] deals with Bile acid receptor (Homo sapiens) (UniProt Q96RI1). The experiment in a line: qHTS assay to identify small molecule agonists of the farnesoid-X-receptor (FXR) signaling pathway (AID 743220; active = well fitted activation curve with a large enough effect in the signal ratio in the repeat runs, not every such curve was filed as active; the % refers to the signal ratio; note: % is set by controls: 0 for no effect and ±100 for the full control effect). The method in brief:
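FXR-UAS-bla HEK 293T cells carrying a UAS-driven beta-lactamase reporter were plated for 5 h at 37C/5% CO2, then exposed to DMSO-dissolved Tox21 10K compounds for 16 h at 37C. A LiveBLAzer B/G FRET substrate was loaded for 2 h at room temperature before fluorescence reading.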

The target of experiment [14] is Vitamin D3 receptor (Homo sapiens) (UniProt P11473). Briefly: qHTS assay to identify small molecule agonists of the vitamin D receptor (VDR) signaling pathway (AID 743222; calls by dose curve; note: % is set by controls: 0 for no effect and ±100 for the full control effect). The method in brief: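 Agonist mode, beta-lactamase reporter: fluorescence from LiveBLAzer B/G FRET substrate (2 h, room temperature) read after 16 h compound treatment at 37 C of VDR-bla cells, which were pre-incubated 4 h after seeding.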
Sequence of Vitamin D3 receptor (Homo sapiens) (P11473 whole entry, looked up): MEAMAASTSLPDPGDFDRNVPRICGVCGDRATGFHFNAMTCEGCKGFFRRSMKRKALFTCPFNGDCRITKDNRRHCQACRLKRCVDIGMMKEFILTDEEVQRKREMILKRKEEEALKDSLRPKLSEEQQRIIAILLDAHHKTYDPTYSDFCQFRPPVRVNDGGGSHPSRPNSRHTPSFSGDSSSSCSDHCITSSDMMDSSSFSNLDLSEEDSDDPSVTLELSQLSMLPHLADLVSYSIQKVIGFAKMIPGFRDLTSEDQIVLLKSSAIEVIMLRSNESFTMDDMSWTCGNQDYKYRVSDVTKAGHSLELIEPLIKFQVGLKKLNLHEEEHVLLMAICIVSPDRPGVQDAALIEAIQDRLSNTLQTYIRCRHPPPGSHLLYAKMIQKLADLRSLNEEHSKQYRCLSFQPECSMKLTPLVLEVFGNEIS

Experiment [15] shares this target. The experiment in a line: qHTS assay to identify small molecule antagonists of the vitamin D receptor (VDR) signaling pathway (AID 743223; active = well fitted inhibition curve with a large enough effect in the signal ratio in the repeat runs, not every such curve was filed as active; the % refers to the signal ratio; note: % is set by controls: 0 for no effect and ±100 for the full control effect). The method in brief:
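Beta-lactamase activity in VDR-bla cells is measured by FRET substrate fluorescence (2 h, room temperature) after cells spend 16 h at 37C with test compound and 3 nM final 1alpha,25-dihydroxyvitamin D3.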

A short description of experiment [16]: qHTS assay to identify small molecule agonists of the vitamin D receptor (VDR) signaling pathway - cell viability counter screen (AID 743224). The method in brief: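 Counter screen run in the same wells as the VDR-bla reporter assay: CellTiter-Glo luminescence, 30 min at room temperature, after 16 h compound treatment at 37C of cells pre-plated for 4 h.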

Experiment [17] can be described thus: qHTS assay to identify small molecule antagonists of the vitamin D receptor (VDR) signaling pathway - cell viability counter screen (AID 743225). The method in brief:
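In this counter screen, VDR-bla HEK 293T cells receive test compound plus 3 nM final calcitriol for 16 h at 37C. Room-temperature steps of 2 h with the beta-lactamase substrate, then 30 min with CellTiter-Glo, precede the luminescence read.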

The nature of experiment [18]: qHTS assay to identify small molecule antagonists of the retinoic acid receptor (RAR) signaling pathway (AID 1159552). The method in brief: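 Using a RARE-driven luciferase construct in C3RL4 cells, retinol at 1 uM final provided the agonist stimulus while compounds were co-applied. After 6 hours at 37 C, luminescence was recorded to flag inhibitors of retinol signaling.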

Inconclusive results are not listed. A number with no mark means an inactive call. Calls of active or inactive are those of the source. Unless noted, calls come from the whole dose curve; as a rule, active = well fitted curve in the direction sought with a large enough effect in the repeat runs; inconclusive = weak or mixed curves; inactive = no such curve, though single readings can be large; an effect the other way counts as inactive or inconclusive.

Sequence of Retinoic acid receptor RXR-alpha (Homo sapiens) (P19793 whole entry, looked up): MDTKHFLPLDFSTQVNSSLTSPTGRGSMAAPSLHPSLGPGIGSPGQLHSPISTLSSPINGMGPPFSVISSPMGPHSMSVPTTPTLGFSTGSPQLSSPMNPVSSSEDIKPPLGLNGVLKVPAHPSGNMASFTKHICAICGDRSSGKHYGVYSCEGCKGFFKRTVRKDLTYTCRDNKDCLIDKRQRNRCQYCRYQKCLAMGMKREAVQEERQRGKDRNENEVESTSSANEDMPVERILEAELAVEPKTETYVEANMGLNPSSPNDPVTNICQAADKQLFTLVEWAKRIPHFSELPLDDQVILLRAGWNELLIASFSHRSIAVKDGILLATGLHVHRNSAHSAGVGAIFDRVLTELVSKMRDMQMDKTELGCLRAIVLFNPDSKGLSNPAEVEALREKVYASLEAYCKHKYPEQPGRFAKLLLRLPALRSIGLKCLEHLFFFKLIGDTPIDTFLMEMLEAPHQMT
Sequence of Bile acid receptor (Homo sapiens) (Q96RI1 whole entry, looked up): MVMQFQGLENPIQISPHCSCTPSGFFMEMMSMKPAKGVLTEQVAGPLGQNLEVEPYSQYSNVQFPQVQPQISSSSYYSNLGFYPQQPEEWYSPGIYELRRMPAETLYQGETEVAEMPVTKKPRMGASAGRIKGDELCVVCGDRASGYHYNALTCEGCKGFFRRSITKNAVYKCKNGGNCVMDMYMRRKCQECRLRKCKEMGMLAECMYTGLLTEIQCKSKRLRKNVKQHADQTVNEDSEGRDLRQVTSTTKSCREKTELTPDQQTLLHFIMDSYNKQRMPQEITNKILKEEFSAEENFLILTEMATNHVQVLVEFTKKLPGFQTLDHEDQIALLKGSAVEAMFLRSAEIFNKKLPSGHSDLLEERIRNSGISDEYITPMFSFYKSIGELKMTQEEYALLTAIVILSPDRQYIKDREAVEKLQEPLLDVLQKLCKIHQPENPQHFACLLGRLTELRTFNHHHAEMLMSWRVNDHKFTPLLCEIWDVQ

As for `O=C1CCC(=O)N1`, the Potency result in experiment [1], in experiment [2], in experiment [3], in [4], in experiment [5] and in experiment [6] was “inactive” each time. Further, the Potency entry in [7] was “inactive”.
`SC1CCCCC1`: the Potency result in experiment [8], in experiment [10], in experiment [11], in [12], in experiment [15] and in experiment [16] was “inactive” each time. The Potency entry in experiment [17], in experiment [1], in experiment [2], in [3], in experiment [4] and in experiment [5] was “inactive” in each case. Further, the Potency result in experiment [6] and in experiment [7] was “inactive” throughout. In addition, the call in experiment [9], in experiment [13] and in [14] was inactive.
Take `O=C(NCc1ncc(C(F)(F)F)cc1Cl)c1c(Cl)cccc1Cl`: the Potency entry in experiment [1], in experiment [3], in [4] and in experiment [7] was “inactive” in each case. Further, the Potency in experiment [2] is 12.2 µM (active).
Turning to `C=Cc1ccc(O)c(OC)c1`, the Potency result in [1], in experiment [2], in [3], in experiment [5], in experiment [6] and in experiment [7] was “inactive” throughout.
Consider `CCc1cccc(C)c1N(C(=O)C(=O)O)C(C)COC` (stereo unspecified), for which the Potency entry in experiment [1], in experiment [2], in experiment [3], in experiment [5], in [6] and in [7] was “inactive” throughout. Also, the Potency result in experiment [18] was “inactive”.
`C=C[Si](C)(C)Cl`: the activity, negative = cytotoxicity in [1] is 5.94% [at 8.39 µM]. The activity change, negative = inhibition in experiment [2] is -27.2% [at 8.39 µM]. Moreover, the viability change, negative = cytotoxic in [3] is -3.04% [at 6.97 µM]. Moreover, the activation in experiment [5] is 0.333% [at 6.98 µM]. For the same compound, in experiment [7], the activity change, negative = cytotoxicity was -1.54% [at 8.39 µM]. The activity, negative = inhibition in experiment [18] was 83.8% [at 8.39 µM].
Regarding `CC(C)=CCC[C@H](C)CC=O`, the Potency entry in [1], in experiment [2], in experiment [3], in experiment [4], in experiment [5] and in experiment [6] was “inactive” in each case. The Potency result in [7] was “inactive”.
In the case of `CCOc1nc(F)cc2nc(S(=O)(=O)Nc3c(Cl)cccc3C(=O)OC)nn12`, the Potency result in experiment [1], in experiment [2], in experiment [3], in experiment [4], in [5] and in experiment [6] was “inactive” each time. Further, the Potency entry in experiment [7] and in experiment [18] was “inactive” in each case.
As for `Nc1ccc2c(S(=O)(=O)O)cccc2c1S(=O)(=O)O`, the Potency result in experiment [1], in experiment [2], in [3], in [5], in [6] and in experiment [7] was “inactive” throughout. The Potency entry in experiment [18] is “inactive”.
As to `C=C(C)CCO`, the Potency result in experiment [1], in [2], in [3], in [5], in experiment [6] and in [7] was “inactive” each time.
As to `Nc1ccc(Cl)c([N+](=O)[O-])c1`, the Potency entry in [1], in experiment [3], in experiment [5], in [6], in [7] and in experiment [18] was “inactive” in each case. In addition, the Potency in [2] is 38.6 µM (active).
For `O=C1c2ccccc2C(=O)c2c(Cl)cccc21`, the Potency result in experiment [1], in experiment [2], in experiment [3], in experiment [4], in experiment [5] and in experiment [7] was “inactive” each time. Further, the Potency entry in experiment [18] was “inactive”.
As to `Clc1cccc(Cl)n1`, the Potency entry in experiment [1], in experiment [2], in experiment [3], in experiment [5], in [6] and in [7] was “inactive” each time.
